Reference: PubChem BioAssay (EPA / NIEHS)
Calls of active or inactive are those of the source. Rule for the calls: active = hit-call score of the fitted dose curve at least 0.9, where 1 is the maximum; inactive = score below 0.9.

How the values were obtained:
Settings in all cases: mRNA level, 48 h; actives raise or lower the signal
[1] = read-out: Bcl-2 (BAD) gene, BAD (gene 572); test: LTEA_HepaRG_BAD: Life Technologies and Expression Analysis (LTEA) Assay for Bcl-2 (BAD) gene using HepaRG (AID 2283469)
Summary of the method: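 Differentiated human HepaRG cells in serum-free induction medium were exposed in duplicate for 48 h to eight concentrations (top 100 uM, half-log steps, 0.5% DMSO). BAD mRNA was quantified by qRT-PCR normalised to ACTB, GAPDH and POLR2A, with bidirectional fitting versus DMSO.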

[2] = read-out: Bcl-2 (BAX) gene, BAX (gene 581); test: LTEA_HepaRG_BAX: Life Technologies and Expression Analysis (LTEA) Assay for Bcl-2 (BAX) gene using HepaRG (AID 2283470)
Summary of the method: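 Differentiated human HepaRG cells, plated 48 h then switched to serum-free induction medium, were exposed 48 h to 8 half-log concentrations up to 100 uM in 0.5% DMSO; BAX mRNA measured by qRT-PCR, normalized to ACTB, GAPDH, POLR2A.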

[3] = read-out: adenosine kinase (ADK) gene, ADK (gene 132); test: LTEA_HepaRG_ADK: Life Technologies and Expression Analysis (LTEA) Assay for adenosine kinase (ADK) gene using HepaRG (AID 2283471)
Summary of the method: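 ADK expression quantified by qRT-PCR, normalised to three housekeeping genes, after 48 h exposure of HepaRG cells to eight concentrations (top 100 uM, half-log steps, duplicate, 0.5% DMSO). Up- or down-regulation fitted relative to vehicle.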

[4] = read-out: Alpha-fetoprotein (AFP) gene, AFP (gene 174); test: LTEA_HepaRG_AFP: Life Technologies and Expression Analysis (LTEA) Assay for Alpha-fetoprotein (AFP) gene using HepaRG (AID 2283472)
Summary of the method: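 Human HepaRG cells plated 48 h, then switched to serum-free induction medium and exposed in duplicate for 48 h to 8-point half-log series from 100 uM in 0.5% DMSO. AFP mRNA by qRT-PCR, normalized to ACTB, GAPDH, POLR2A; bidirectional fit versus DMSO.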

[5] = read-out: BCL2L11 (gene 10018); test: LTEA_HepaRG_BCL2L11: Life Technologies and Expression Analysis (LTEA) Assay for Bcl-2 (BCL2L11) gene using HepaRG (AID 2283473)
Summary of the method: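 Cells were plated, cultured 48 h, switched to serum-free induction medium, then dosed in duplicate for 48 h at eight half-log concentrations up to 100 uM. Lysates underwent RNA isolation and TaqMan qRT-PCR; gain or loss versus DMSO was fitted.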

[6] = read-out: Apolipoprotein A-V (APOA5) gene, APOA5 (gene 116519); test: LTEA_HepaRG_APOA5: Life Technologies and Expression Analysis (LTEA) Assay for Apolipoprotein A-V (APOA5) gene using HepaRG (AID 2283474)
Summary of the method: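 Human liver HepaRG cells are treated 48 h with test chemicals (100 uM top, half-log dilutions, 0.5% DMSO). APOA5 mRNA induction or loss is measured by qRT-PCR relative to vehicle.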

[7] = read-out: Apoptosis regulator Bcl-2 (Homo sapiens) (UniProt P10415); test: LTEA_HepaRG_BCL2: Life Technologies and Expression Analysis (LTEA) Assay for Bcl-2 gene using HepaRG (AID 2283475)
Summary of the method: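 Differentiated HepaRG cells in serum-free induction medium were exposed for 48 h to eight half-log concentrations up to 100 uM in 0.5% DMSO, in duplicate. BCL2 mRNA was quantified by TaqMan qRT-PCR normalised to ACTB, GAPDH and POLR2A, with bidirectional fitting versus DMSO.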

[8] = read-out: Bcl-2 (BID) gene, BID (gene 637); test: LTEA_HepaRG_BID: Life Technologies and Expression Analysis (LTEA) Assay for Bcl-2 (BID) gene using HepaRG (AID 2283476)
Summary of the method: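 Differentiated HepaRG cells in serum-free induction medium were exposed in duplicate for 48 h to eight half-log concentrations up to 100 uM in 0.5% DMSO. BID mRNA was quantified by qRT-PCR, normalized to ACTB, GAPDH and POLR2A.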

[9] = read-out: Caspase-3 (Homo sapiens) (UniProt P42574); test: LTEA_HepaRG_CASP3: Life Technologies and Expression Analysis (LTEA) Assay for cysteine-aspartic acid protease (CASP3) using HepaRG (AID 2283477)
Summary of the method: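 In HepaRG liver cells dosed for 48 h at up to 100 uM (eight-point, duplicate), CASP3 expression changes are scored by qRT-PCR. Activity is fitted in both directions with 0.5% DMSO as baseline.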

[10] = read-out: Cytochrome P450 (CYP24A1), CYP24A1 (gene 1591); test: LTEA_HepaRG_CYP24A1: Life Technologies and Expression Analysis (LTEA) Assay for Cytochrome P450 (CYP24A1) using HepaRG (AID 2283478)
Summary of the method: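 Human liver HepaRG cultures receive each chemical for 48 h across an eight-point half-log series topping at 100 uM in 0.5% DMSO. Induction or suppression of CYP24A1 mRNA is scored relative to vehicle after housekeeping-gene normalization.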

[11] = read-out: Cytochrome P450 (CYP1A2), CYP1A2 (gene 1544); test: LTEA_HepaRG_CYP1A2: Life Technologies and Expression Analysis (LTEA) Assay for Cytochrome P450 (CYP1A2) using HepaRG (AID 2283479)
Summary of the method: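 Assesses CYP1A2 mRNA in human HepaRG liver cells after 48 h chemical exposure at up to 100 uM. Values come from qRT-PCR with bidirectional curve fitting relative to DMSO.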

[12] = read-out: cysteine-aspartic acid protease (CASP8), CASP8 (gene 841); test: LTEA_HepaRG_CASP8: Life Technologies and Expression Analysis (LTEA) Assay for cysteine-aspartic acid protease (CASP8) using HepaRG (AID 2283480)
Summary of the method: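 Differentiated human HepaRG cells, plated 48 h then switched to serum-free induction medium, were exposed in duplicate for 48 h to 8 half-log concentrations up to 100 uM in 0.5% DMSO. CASP8 mRNA was quantified by qRT-PCR, normalized to ACTB/GAPDH/POLR2A.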

[13] = read-out: Cytochrome P450 (CYP2B6), CYP2B6 (gene 1555); test: LTEA_HepaRG_CYP2B6: Life Technologies and Expression Analysis (LTEA) Assay for Cytochrome P450 (CYP2B6) using HepaRG (AID 2283481)
Summary of the method: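 Using 48 h treatment of HepaRG cells in serum-free induction medium, concentrations spanned half-log steps from 100 uM in 0.5% DMSO vehicle. CYP2B6 mRNA induction or loss is scored by qRT-PCR against DMSO.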

[14] = read-out: Cytochrome P450 2C19 (Homo sapiens) (UniProt P33261); test: LTEA_HepaRG_CYP2C19: Life Technologies and Expression Analysis (LTEA) Assay for CYP2C19 using HepaRG (AID 2283482)
Summary of the method: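 Human HepaRG liver cells received test chemicals for 48 h (highest 100 uM, half-log dilutions in 0.5% DMSO). CYP2C19 mRNA induction or loss is read by multiplexed qRT-PCR and fitted in both directions versus vehicle.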

[15] = read-out: CYP2C8 (gene 1558); test: LTEA_HepaRG_CYP2C8: Life Technologies and Expression Analysis (LTEA) Assay for CYP2C8 using HepaRG (AID 2283483)
Summary of the method: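 Differentiated human HepaRG cells were exposed for 48 h in serum-free induction medium to eight half-log concentrations up to 100 uM in 0.5% DMSO, in duplicate. CYP2C8 mRNA was measured by TaqMan qRT-PCR, normalized to ACTB, GAPDH and POLR2A, and fitted bidirectionally against DMSO.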

[16] = read-out: CYP2C9 (gene 1559); test: LTEA_HepaRG_CYP2C9: Life Technologies and Expression Analysis (LTEA) Assay for CYP2C9 using HepaRG (AID 2283484)
Summary of the method: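 Differentiated human HepaRG cells were exposed 48 h in serum-free induction medium to eight half-log concentrations up to 100 uM in 0.5% DMSO. CYP2C9 mRNA was measured by qRT-PCR, normalized to ACTB, GAPDH and POLR2A, and fitted bidirectionally against DMSO.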

[17] = read-out: CYP2E1 (gene 1571); test: LTEA_HepaRG_CYP2E1: Life Technologies and Expression Analysis (LTEA) Assay for CYP2E1 using HepaRG (AID 2283485)
Summary of the method: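 HepaRG cells in serum-free induction medium exposed 48 h to test chemicals, 8 half-log concentrations up to 100 uM in 0.5% DMSO, duplicate. CYP2E1 mRNA by qRT-PCR, normalized to ACTB, GAPDH, POLR2A; bidirectional fit versus DMSO.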

[18] = read-out: CYP4A11 (gene 1579); test: LTEA_HepaRG_CYP4A11: Life Technologies and Expression Analysis (LTEA) Assay for CYP4A11 using HepaRG (AID 2283486)
Summary of the method: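 Readout is CYP4A11 mRNA induction or suppression (qRT-PCR, ACTB/GAPDH/POLR2A normalization) in human HepaRG cells after 48 h chemical treatment, concentrations to 100 uM in 0.5% DMSO, fitted bidirectionally against vehicle.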

[19] = read-out: Cytochrome P450 3A4 (Homo sapiens) (UniProt P08684); test: LTEA_HepaRG_CYP3A4: Life Technologies and Expression Analysis (LTEA) Assay for CYP3A4 using HepaRG (AID 2283487)
Summary of the method: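 Differentiated HepaRG cells, plated 48 h, then dosed 48 h in serum-free induction medium with 0.5% DMSO, 8 half-log concentrations up to 100 uM, duplicate. CYP3A4 mRNA by qRT-PCR, normalized to ACTB/GAPDH/POLR2A; bidirectional fit versus DMSO.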

[20] = read-out: DNA damage-inducible transcript 3 (DDIT3), DDIT3 (gene 1649); test: LTEA_HepaRG_DDIT3: Life Technologies and Expression Analysis (LTEA) Assay for DNA damage-inducible transcript 3 (DDIT3) using HepaRG (AID 2283488)
Summary of the method: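 Differentiated human HepaRG cells in serum-free induction medium were exposed in duplicate for 48 h to 8 concentrations (top 100 uM, half-log steps, 0.5% DMSO). DDIT3 mRNA measured by TaqMan qRT-PCR, normalized to ACTB/GAPDH/POLR2A; bidirectional fit versus DMSO.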

Measured: outcome

Chain of Apoptosis regulator Bcl-2 (Homo sapiens) (P10415 whole entry, looked up): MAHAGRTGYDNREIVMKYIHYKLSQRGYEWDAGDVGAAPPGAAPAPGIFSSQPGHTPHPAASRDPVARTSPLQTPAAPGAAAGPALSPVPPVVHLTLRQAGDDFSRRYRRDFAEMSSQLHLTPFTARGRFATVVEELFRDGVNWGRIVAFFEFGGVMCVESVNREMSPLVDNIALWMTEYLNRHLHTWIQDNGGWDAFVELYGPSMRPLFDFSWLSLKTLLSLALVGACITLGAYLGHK
Chain of Cytochrome P450 3A4 (Homo sapiens) (P08684 whole entry, looked up): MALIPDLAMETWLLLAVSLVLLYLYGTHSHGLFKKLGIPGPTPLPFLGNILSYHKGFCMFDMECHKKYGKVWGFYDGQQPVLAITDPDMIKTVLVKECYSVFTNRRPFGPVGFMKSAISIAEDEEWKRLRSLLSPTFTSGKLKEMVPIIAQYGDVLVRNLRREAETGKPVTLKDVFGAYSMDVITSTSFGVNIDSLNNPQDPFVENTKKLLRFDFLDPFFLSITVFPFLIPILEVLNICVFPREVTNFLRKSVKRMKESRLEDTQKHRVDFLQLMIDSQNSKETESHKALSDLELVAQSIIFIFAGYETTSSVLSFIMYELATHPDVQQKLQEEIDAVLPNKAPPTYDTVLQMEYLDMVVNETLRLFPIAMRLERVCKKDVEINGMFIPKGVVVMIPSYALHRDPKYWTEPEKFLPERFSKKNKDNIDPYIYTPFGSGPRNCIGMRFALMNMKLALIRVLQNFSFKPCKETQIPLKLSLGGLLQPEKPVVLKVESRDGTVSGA
Chain of Caspase-3 (Homo sapiens) (P42574 whole entry, looked up): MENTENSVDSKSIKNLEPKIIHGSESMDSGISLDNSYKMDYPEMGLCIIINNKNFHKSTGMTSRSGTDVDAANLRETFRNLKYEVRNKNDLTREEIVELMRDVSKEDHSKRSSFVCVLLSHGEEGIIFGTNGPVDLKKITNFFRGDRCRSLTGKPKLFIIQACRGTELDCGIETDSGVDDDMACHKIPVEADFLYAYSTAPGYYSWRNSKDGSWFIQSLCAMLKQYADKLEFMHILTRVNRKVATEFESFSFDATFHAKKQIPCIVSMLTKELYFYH
Chain of Cytochrome P450 2C19 (Homo sapiens) (P33261 whole entry, looked up): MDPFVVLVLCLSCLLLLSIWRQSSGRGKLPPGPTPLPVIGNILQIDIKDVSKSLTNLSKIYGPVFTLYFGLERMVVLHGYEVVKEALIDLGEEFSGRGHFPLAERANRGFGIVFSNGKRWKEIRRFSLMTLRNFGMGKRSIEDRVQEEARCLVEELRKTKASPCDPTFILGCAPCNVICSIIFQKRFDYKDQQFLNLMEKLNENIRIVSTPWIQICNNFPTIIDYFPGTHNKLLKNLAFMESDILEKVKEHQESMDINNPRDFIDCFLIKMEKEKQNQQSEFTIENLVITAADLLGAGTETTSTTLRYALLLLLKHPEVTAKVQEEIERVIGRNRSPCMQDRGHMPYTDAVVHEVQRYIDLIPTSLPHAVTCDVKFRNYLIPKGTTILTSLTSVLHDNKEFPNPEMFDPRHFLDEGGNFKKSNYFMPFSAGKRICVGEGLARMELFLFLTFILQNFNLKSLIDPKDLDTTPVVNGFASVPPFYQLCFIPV

CS(=O)(=O)OCCCCOS(C)(=O)=O
inactive: [1] | [2] | [3] | [4] | [5] | [6] | [7] | [8] | [9] | [10] | [11] | [12] | [13] | [14] | [15] | [16] | [17] | [18] | [19] | [20]
